Results as given in PubChem BioAssay (NCI).
Compounds without any hit were thinned out: in the full panel of roughly 83,000, 20% have a hit.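 Step 1: grow cells in 96-well plates. Step 2: add test compound at a single concentration. Step 3: incubate 48 h. Step 4: record percent growth.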 Active and inactive are the calls of the source. How the source made its calls: active means growth percent below 10; inactive means the rest.

The compounds below were run on HL-60(TB) leukemia (assay: NCI-60 one-dose screen, 48 h (100 = growth as untreated, 0 = no growth, -100 = all killed)). Conditions: 10 µM unless noted.

SMILES	growth
Cc1cc2nc(-c3c(N)ncc(C#N)c3-c3ccc(Cl)cc3)[nH]c2cc1C	89.5% (inactive)
COc1ccc(NNS(=O)(=O)O)cc1	103% (inactive)
NC(=O)c1nc2c([nH]c1=O)CCCC2	101% (inactive)
CCc1ccc(Oc2c(-c3ccc(OCCc4cccc(C(F)(F)F)c4)cc3O)n[nH]c2C(F)(F)F)cc1	50.9% (inactive)
COc1cnc2c(c1)C(=O)c1c-2n(CCCN2CCNCC2)c(=O)c2cc([N+](=O)[O-])ccc12	-49% (active)
Cc1ccc(S(=O)(=O)O)c(C)c1	100% (inactive)
CC(CCc1ccccc1)NC(=O)c1n[nH]c(=O)c2ccccc12 (stereo not given)	88.3% (inactive)
O=C(NCc1ccco1)C1CCN(S(=O)(=O)c2ccc(Cl)cc2)CC1	19.1% (inactive)
C#Cc1cccc(NC(=O)Nc2ccccc2NC(=O)CCl)c1	16.8% [8.25 µM] (inactive)
COc1cccc(-c2cc(-c3ccc(Nc4nc(Nc5ccc(Cl)cc5)nc(Nc5ccc(Cl)cc5)n4)cc3)nc(N)c2C#N)c1	24.5% (inactive)
C=C1C(=O)O[C@H]2[C@H]1CC/C(COC(=O)/C=C\C(=O)NCc1ccc(Cn3c(=O)sn(CCCC)c3=O)cc1)=C\CC[C@@]1(C)O[C@@H]21	-45.6% (active)
CC1OC(n2c3ccccc3c3c4c(c5c6ccccc6[nH]c5c32)C(=O)N(CCN2CCOCC2)C4=O)CC(O)C1O (stereo not given)	24.3% (inactive)
CN(C)c1ccc(N)c2ccccc12	43.5% (inactive)
Cc1ccc(S(=O)(=O)Oc2ccc3sc4cccc(NCCN(C)C)c4c(=O)c3c2)cc1	-64% (active)
Clc1nnc2c3ccccc3ccn12	92.6% (inactive)
NS(=O)(=O)c1ccc(-n2nc(-c3ccc(Cl)cc3)c3ccccc3c2=O)cc1	95.2% (inactive)
CN1CCN(CCCN2c3ccccc3Sc3ccc(C(F)(F)F)cc32)CC1	83.8% (inactive)
O=C(N/N=C\c1cc(Cl)ccc1[N+](=O)[O-])c1ccco1	107% (inactive)
C=C1C(=O)O[C@H]2[C@H]1CC/C(COC(=O)NCc1ccc(Cn3c(=O)sn(CCCI)c3=O)cc1)=C\CC[C@@]1(C)O[C@@H]21	-9.41% (active)
CC/C(Cc1ccccc1)=C(\c1ccc(OCCCN(C)C)cc1)c1ccc(OC(=O)NCc2ccccc2)cc1	57.2% (inactive)

SMILES	growth
Cc1cccc(C)c1-c1cc(Cc2ccc(Cl)cc2)c(=O)[nH]n1	90.8% (inactive)
C=CCOc1ccc(/C(O)=C2\C(=O)C(=O)N(c3nccs3)C2c2ccccc2F)cc1 (stereo not given)	81.1% (inactive)
C/C(=C\c1cnc(C)s1)[C@@H]1C[C@@H]2O[C@@H]2CCC[C@H](C)[C@H](O)[C@@H](C)C(=O)C(C)(C)[C@@H](O)CC(=O)O1	0.639% (active)
Cc1cc(C)c(C=O)c(C)c1	84.1% (inactive)
Cc1c2cnccc2c(C)c2c1c1cc(C(=O)O)ccc1n2C	5.27% (active)
N#Cc1c(-c2ccccc2)cc(-c2ccc(Nc3nc(Nc4ccc(F)cc4)nc(Nc4ccc(F)cc4)n3)cc2)nc1N	14.2% (inactive)
COc1ccc(/C(=N\O)c2cc(C)c(OC)c(C)c2)cc1O	-18.3% (active)
CCc1ccc(Nc2ncnc3c2cnn3-c2cccc(Br)c2)cc1	114% (inactive)
COc1ccc(CNc2c3ccccc3nc3ccc(OC)cc23)cc1	-20.7% (active)
COc1cc(OC)c2c(c1Cl)O[C@]1(C2=O)C(OCc2ccccc2)=CC(=O)C[C@H]1C	-12% (active)
CCOC(=O)c1nn(CC(O)c2ccccc2)c(NC(=O)Nc2cccc(F)c2)c1C (stereo not given)	108% (inactive)
CCN(CC)CCN1C(=O)c2c(c(C)c3c(oc4ccc(OC)cc43)c2C)C1=O	93.3% (inactive)
Cc1ccccc1-c1nc(C(Cl)Cl)nc2cc(-c3ccccc3)nn12	92% (inactive)
CCCS(=O)(=O)Nc1cccc(Nc2ncnc3cc(NC(=O)CCl)ccc23)c1Cl	-35.5% (active)
COc1ccc(-c2cn(-c3ccc(Cl)cc3)c(=S)[nH]2)cc1OC	56.1% (inactive)
O=[N+]([O-])c1cc(Cl)c2[nH]c3c(Cl)cc([N+](=O)[O-])cc3c2c1	-28.5% (active)
C=CCSc1nnc(-c2ccc(C(C)(C)C)cc2)n1-c1cccc(C(F)(F)F)c1	5.96% (active)
CN(C)CCCNc1nn2c(=O)c3ccccc3nc2c2ccccc12	26.9% (inactive)
O=C(Nc1ccc(F)cc1)c1cc2cc(Nc3nc(-c4ccccc4)nc4ccccc34)ccc2oc1=O	102% (inactive)
CCN(CC)c1ccc2nc3c4ccccc4c(=O)cc-3n(-c3ccccc3)c2c1	-26.7% (active)
